This passage reports inhibition results from PubChem BioAssay AID1918969 (ICCB-Longwood Screening Facility, Harvard Medical School, 2023).

Out of some 190,000 compounds screened, about 280 (0.15%) were called active. This is one part of a sample in which actives are shown more often than they occur. No stated cut-off is given here; in the data, active means inhibition above about 27% (passing the limit was not always enough); inactive means the rest.

This assay deals with HCMV UL50-UL53 nuclear egress complex (human cytomegalovirus). Put plainly: HCMV nuclear egress complex disruptors – biochemical, HTRF (AID 1918969). To be noted: HTRF UL50-UL53 interaction, normalized percent inhibition; hits give high values; concentration not given here.
For the compound `Cn1cc(CCC(=O)NC2CC2)c2ccccc21`, the inhibition (commonly the drop in the measured response relative to a control, in per cent) is 0.4% (inactive).

Take `Cc1cc(C)c(C(N)=O)c(=O)[nH]1`: the inhibition was -10.3% (inactive).

For `Nc1nnc2c([nH]c3ccccc32)c1-c1ccccc1`, the inhibition is -61.1% (inactive).

Consider `O=C(COC(=O)Cc1ccc(F)cc1)Nc1ccccc1`, for which the inhibition is 1.8% (inactive).

`O=C(NC1CCCC1)c1cc(-c2ccccc2)on1`: the inhibition was -1.9% (inactive).

On to `CNc1nc(OC)nc(N(C)C)n1`, for which the inhibition is 11.3% (inactive).

`O=C(Nc1c[nH]c(=O)[nH]c1=O)c1ccco1`: the inhibition was -1.3% (inactive).

Take `O=C(CC(c1ccccc1)c1ccccc1)NCc1ccco1`: the inhibition was 13.4% (inactive).

Consider `CCOC(=O)c1noc2ncnc(N(CC)c3ccccc3)c12`, for which the inhibition was -26.1% (inactive).

Turning to `CCOC(=O)c1c(N)sc2c1CCC(Br)C2=O` (configuration not stated), the inhibition was -67.7% (inactive).

On to `Cc1c(C(F)(F)F)nc(-c2ccc(CN(C)C)cc2)[nH]c1=O`, for which the inhibition is -18.3% (inactive).

As for `Nc1nc(N)nc(SCC(=O)N2CCCC2)n1`, the inhibition is -9.6% (inactive).

Take `CCOc1ccc(NC(=O)CCCN2C(=O)/C(=C/c3ccc(Cl)cc3)SC2=S)cc1`: the inhibition was -12.3% (inactive).

Take `COc1ccccc1CNC(=O)C1CCN(c2ncnc3c2sc2nc(C)cc(-c4ccccc4)c23)CC1`: the inhibition was -7.4% (inactive).

For `CCC(C)NS(=O)(=O)c1cc(C(=O)OC)n(C)c1C` (configuration not stated), the inhibition was -32.5% (inactive).

With `O=c1c(-c2nnc3c(Cl)nc4ccccc4n23)coc2ccccc12`, the inhibition is -9.1% (inactive).

As for `Cc1c(OCC(N)=O)ccc2c3c(c(=O)oc12)CCCC3`, the inhibition is 7.5% (inactive).

For the compound `COc1ccc(OC)c(NC(=O)c2cc3c([nH]c2=O)CC(C)(C)CC3=O)c1`, the inhibition was 3.5% (inactive).

Regarding `CCOC(C(=O)c1ccccc1)c1ccccc1` (configuration not stated), the inhibition was 1.5% (inactive).

For the compound `COc1cccc(NC(=O)c2c(-c3cccnc3)noc2C)c1`, the inhibition is -15.4% (inactive).

Turning to `CCOC(=O)N1CCCC1C(=O)O` (configuration not stated), the inhibition is -17.9% (inactive).

Consider `COc1ccc(C(=O)CSc2nc3nc[nH]c3c(=O)[nH]2)cc1`, for which the inhibition is -13.4% (inactive).

Regarding `Cc1ccc(C(=O)NCC(=O)NC2CC2)cc1`, the inhibition is -17.5% (inactive).

For the compound `CC(C)CSc1nccn2nc(-c3ccc(Cl)cc3)cc12`, the inhibition was 15.5% (inactive).

Take `COc1cc(C=C2C(=O)NC(=O)NC2=O)ccc1OCCOc1ccc([N+](=O)[O-])cc1`: the inhibition was 1.5% (inactive).

On to `Nc1c(C(=O)N2CCc3ccccc3C2)sc(=S)n1-c1ccccc1`, for which the inhibition is 3.7% (inactive).

`Cc1ccc(NC(=O)Cn2cnc3ccc(S(=O)(=O)N4CCC(C)CC4)cc3c2=O)cc1F`: the inhibition was -4.6% (inactive).

Turning to `CCOC(=O)C1(c2ccccc2)CCCN1C(=O)CN1C(=O)c2ccccc2C1=O` (configuration not stated), the inhibition is -40.9% (inactive).

Consider `Cc1ccc(-n2c(=O)c3c(n4c(SCC(N)=O)nnc24)-c2ccccc2CC32CCCCC2)cc1`, for which the inhibition was -17.8% (inactive).

On to `CC(C(=O)Nc1ccc(S(=O)(=O)N2CCCC2)cc1)N(C)Cc1ccc(F)cc1` (configuration not stated), for which the inhibition is -5% (inactive).

For `CC(C)N(C(=O)CNc1cc(Cl)ccc1Cl)c1ccccc1`, the inhibition is -6.5% (inactive).

As to `COc1ccc(F)cc1-c1cc(N2CCN(S(=O)(=O)c3ccc(F)c(Cl)c3)CC2)ncn1`, the inhibition is -27.5% (inactive).

Consider `NC(=O)c1ccc(-c2ccccc2)cc1C(N)=O`, for which the inhibition was -28.2% (inactive).

In the case of `NNC(=O)CCCc1nc2ccccc2s1`, the inhibition is -31.3% (inactive).

For the compound `CC1(C)CC(NCCNC2=CC(=C(C#N)C#N)CC(C)(C)C2)=CC(=C(C#N)C#N)C1`, the inhibition is -0.1% (inactive).

As to `O=C(Nc1ccc2oc(-c3ccccc3Br)nc2c1)c1cccc([N+](=O)[O-])c1`, the inhibition was 7% (inactive).

Turning to `CC(C(=O)OCc1ccc(F)cc1)N1C(=O)c2ccccc2C1=O` (configuration not stated), the inhibition is -2.6% (inactive).

Regarding `Cc1noc(C)c1COc1ccc(C(=O)OCC(=O)Nc2sc3c(c2C(N)=O)CCC3)cc1`, the inhibition is 13.2% (inactive).

Take `O=C(NC1CCCCCCC1)c1cccs1`: the inhibition is -0.7% (inactive).

As for `CCOC(=O)c1c(NC(=O)CSc2nccn2C)sc2c1CCC(C)C2` (configuration not stated), the inhibition was -12.2% (inactive).

Regarding `COC(=O)c1sccc1NC(=O)Cn1c(=O)nc(-c2ccccc2F)c2cc(Cl)ccc21`, the inhibition is -19.3% (inactive).

Turning to `O=C(Cc1nc2ccccc2n1C(F)F)c1ccccc1`, the inhibition is -21.1% (inactive).

Turning to `COCC(=O)Nc1nc2nc(-c3ccccc3)cc(=O)n2[nH]1`, the inhibition is -6.9% (inactive).

As for `CCOc1ccc(N2C(=O)N(CC(=O)N3CCCCC3C)c3ccccc3S2(=O)=O)cc1` (configuration not stated), the inhibition was -6.7% (inactive).

Turning to `COc1ccc(C2CC2/C(C)=N/O)cc1` (configuration not stated), the inhibition was -8.3% (inactive).

For the compound `CCOC(=O)c1c(C)oc2nc(COc3ncnc4c3cnn4-c3ccccc3)nc(N)c12`, the inhibition is -27.9% (inactive).

Consider `CC1CCN(S(=O)(=O)c2ccc3ncn(CC(=O)N4CCCCC4C)c(=O)c3c2)CC1` (configuration not stated), for which the inhibition was 3.7% (inactive).

On to `CC(=O)Nc1ccc(N2C(=O)c3cc(C)nn3CC2(C)C(=O)NCc2ccc(Cl)cc2)cc1` (configuration not stated), for which the inhibition is -1.4% (inactive).

For `COc1ccc(C2CC(=O)C3=C(C2)NC(C)=C(C(=O)Nc2ccc(C)cc2)C3c2ccccc2)cc1OC` (configuration not stated), the inhibition is -11.7% (inactive).

In the case of `Cc1noc(C)c1C(=O)c1c(C)[nH]n(-c2ccccc2)c1=O`, the inhibition was -25.3% (inactive).

`OC(Cc1nc2ccccc2o1)c1ccccc1` (configuration not stated): the inhibition was -3.6% (inactive).

`NCC(c1ccccc1)N1CCCC1` (configuration not stated): the inhibition is -3.2% (inactive).

In the case of `CCCn1c2ccccc2n2cc(-c3ccc(F)cc3)nc12`, the inhibition was -23.6% (inactive).

On to `CC(C)(C)c1ccc(CN2C(=O)N(Cc3ccccc3)S(=O)(=O)c3ccccc32)cc1`, for which the inhibition is -19.5% (inactive).

Take `CCCc1noc(-c2cc(S(N)(=O)=O)ccc2OC)n1`: the inhibition was 3.5% (inactive).

Turning to `CCN(CC)c1nc(-c2ccccc2O)nc2ccccc12`, the inhibition is -4.1% (inactive).

In the case of `C=CCn1c(=O)c(C(=O)NCc2ccc3c(c2)OCO3)c(O)c2ccccc21`, the inhibition is -23.4% (inactive).
